The record followed here is PubChem BioAssay (NCI).

About 83,000 compounds went through this panel and 20% of them were active in at least one assay; those are over-represented in the sample as a whole.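 Cell lines were cultured in 96-well plates, exposed to a single compound concentration, and assessed for percent growth 48 hours later.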 Values without a mark were called inactive. Active and inactive are the calls of the source. The calls were made as follows: active = growth percent below 10; inactive = the rest.

This assay concerns HL-60(TB) leukemia. The assay can be described thus: NCI-60 one-dose screen, 48 h (100 = growth as untreated, 0 = no growth, -100 = all killed). The note with it: 10 µM unless noted.
For `O=C(NCCCl)NCCN1c2nc3ccccc3cc2Sc2cc3ccccc3nc21`, the growth was 24.3%. `CN(C)CN1CCN(c2ccc3nc(-c4ccc5nc(-c6ccc(C(F)(F)F)cc6)[nH]c5c4)[nH]c3c2)CC1`: the growth is 59.6%.

For the compound `COc1cc(NC(C)CCCNC(=O)CCC(=O)NCCCNCCCCCCCCCCNCCCNC(=O)CCC(=O)NCCCC(C)Nc2cc(OC)cc3cccnc23)c2ncccc2c1` (stereo not given), the growth was 58.2% [8 µM]. Under `NCCNc1nc2ccccc2c2c(=O)c3cc(F)ccc3sc12` stands 62.8%; under `O=C1OC(Oc2ccc(Br)cc2)(c2ccccc2)c2ccccc21` (stereo not given), 120%. Under `Cc1ccc(/C=C/C(=O)c2cccc(OCCCOc3cccc(C(=O)/C=C/c4ccc(C)cc4)c3)c2)cc1` stands 57.6%; under `CCC(CO)Nc1nc2ccc(Cl)cc2c2ccccc12` (stereo not given), 25%; under `C=CCc1cc(Nc2c3ccc(Cl)cc3nc3ccc(OC)cc23)cc(CN(CC)CC)c1O`, -17% (active). With `C=CCNC(=S)NNc1ccc([N+](=O)[O-])cn1`, the growth was 87.2%. Under `Cc1oc2c(Cc3ccc(NC(=O)c4ccc(Cl)cc4)cc3)ncnc2c1C(=O)NO` stands 87.9%; under `CC(C)(C)n1cc(-c2ccnc(NCCNS(=O)(=O)c3ccc(Br)cc3)c2)c(-c2cccc(O)c2)n1`, -8.19% (active); under `Cn1cc(-c2ccc3occ(-c4cccc(-c5ccncc5)c4)c3n2)cn1`, 2.9% (active). Under `Cc1ccc(CNc2ccc3nc(CCC4CCCCC4)[nH]c3c2)cc1` stands 14.8%; under `O=S(=O)(NCCNc1cc(-c2cn(-c3ccccc3)nc2-c2ccccc2)ccn1)c1ccc(F)cc1`, 69.9%.

Take `CC1(O)CCCCC1O` (stereo not given): the growth is 107%. Consider `COc1ccc(-c2ccc(NC(=O)Nc3ccc(Cl)c(C(F)(F)F)c3)c(C)n2)cc1`, for which the growth is 32.3%.

Take `CC(C)(C)OC(=O)N1CCN(c2ccc(N)cc2)C(=O)C1`: the growth was 102%. The value for `O=C1/C(=C/c2ccccc2)CCc2nc3ccccc3c(/C=C/c3ccc(Cl)cc3)c21` was 83.2%. As for `CCOC(=O)c1c(-c2ccc(C)cc2)c(C#N)c(=O)n(-c2cccc(C(F)(F)F)c2)c1N`, the growth is 102%. Under `Brc1cnc2ccccc2c1` stands 89.1%; under `C=CCn1c(SCC(=O)Nc2ccc(C(=O)/C=C/c3ccc(Cl)cc3)cc2)nnc1-c1cc(OC)c(OC)c(OC)c1`, 97.7%; under `Fc1ccccc1C1c2ccccc2-c2nccn21` (stereo not given), 76.5%. For the compound `CC(C)(C)c1cn2cccc(C(=O)N3CCN(CC(=O)Nc4ccc(Cl)cc4C(=O)c4ccccc4Cl)CC3)c2n1`, the growth was -32.4% (active). Under `Cc1cccc2c1O/C(=C\c1ccc([N+](=O)[O-])o1)C2=O` stands -25.7% (active); under `c1ccc(CCNc2c3ccccc3nc3ccccc23)cc1`, 41.3%.

For `CCCCNC1=C(OCC)C(=O)c2ccccc2C1=O`, the growth is 101%. The value for `NC1=C(c2nn[nH]n2)C(c2ccccc2Cl)c2ccc3ccccc3c2O1` (stereo not given) was 54.3%; that for `Cc1c(C(=O)/C=C/Nc2c(Cl)cc(S(N)(=O)=O)cc2Cl)sc2nc3ccccc3n12` was 101%; that for `C=CCOC(=O)C1=C(C)N(CC)C(=O)N(CC)C1c1c(Cl)n(C)c2ccccc12` (stereo not given) was 96.9%. The value for `COc1cc(C(F)(F)F)ccc1-c1cc(-c2ccc(F)cc2)n[nH]1` was 115%; that for `CCN(CC)CCn1c2ccc(OC)cc2c2sc3cc(OC)ccc3c(=O)c21` was 7.58% (active). The value for `CC(C)=CCCC(C)c1ccc(C)c2c1OCN(CCCCCO)C2` (stereo not given) was 51.7%. As for `Cc1ccnc(Nc2ccc([N+](=O)[O-])c(NCCN3CCOCC3)n2)c1`, the growth is -14.9% (active). As for `N=C(N)N=Nc1ccc(NN=C(N)N)c2ccccc12`, the growth was 113%. As to `CCCCCCCCCCCC[n+]1ccc2ccccc2c1`, the growth was -53.4% (active).

In the case of `CCOC(=O)C1=NN(c2ccccc2)C(=O)/C1=C\N1C(=O)/C(=C/c2cccc(O)c2)SC1=S`, the growth is 93.2%.

`COc1cc2nc(Nc3cccc(C(=O)O)c3)nc(N)c2cc1OC`: the growth was 109%. Turning to `Cc1nn(-c2ccc([N+](=O)[O-])cc2)c2ncnc(N/N=C/c3ccccc3O)c12`, the growth is -0.479% (active). Regarding `NC[C@@](O)(c1ccc(Cl)cc1)c1ccc(-c2cn[nH]c2)cc1`, the growth is -42.8% (active). For the compound `Cc1ccc2nc(CN(CCN(Cc3nc4ccc(C)cc4[nH]3)Cc3nc4ccc(C)cc4[nH]3)Cc3nc4ccc(C)cc4[nH]3)[nH]c2c1`, the growth is -67.7% (active).
